IL1B secr inh: qHTS for Inhibitors of Inflammasome Signaling: IL-1-beta AlphaLISA Primary Screen; THP-1 LPS/ATP IL-1B secretion, AlphaLISA, 16 h; active compounds read low; activity change, % at 57.5 µM; actives 4.7% (n = 360,000); in the data active = activity change below about -50%; inconclusive = mostly about -30% to -49%
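Secreted IL-1B measured by AlphaLISA bead assay after 16 h compound exposure of THP-1 cells; compounds (final up to 57.5 uM) added 1 h before LPS (250 ng/mL) and ATP (1.25 mM) stimulation; lower signal means less secretion.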
ELG1 repair inh: qHTS screen for small molecules that inhibit ELG1-dependent DNA repair in human embryonic kidney (HEK293T) cells expressing luciferase-tagged ELG1; HEK293T ELG1-luciferase reporter, luminescence, 16 h; DNA damage induced by 5-fluorouridine; Potency, µM (top dose mostly 46.1 µM), for the others: top-dose activity change, negative = inhibition, most hits filed as inhibitors; actives 2.3% (n = 330,000); AID 504467, 2011; note: potency is the fitted concentration of half-maximal effect; nearly all actives have a fitted effect of over 55% in size
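HEK293T cells expressing luciferase-tagged ELG1 (2,000/well) received 5-Fluorouridine plus compound or DMSO for 16 hr at 37 °C. Luciferase was read by ONE-Glo luminescence after 30 min at room temperature.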
Gal4-VP16 FLuc: VP16 counterscreen qHTS for inhibitors of ROR gamma transcriptional activity; Drosophila S2 Gal4-VP16 UAS-luciferase, luminescence, 20 h; Potency, µM (highest dose often 53.6 µM), for the others: at the top dose activity, negative = inhibition, usual class: inhibitors; actives 3.5% (n = 310,000); AID 2546, 2010;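 note: Gal4-VP16 expression switched on by copper sulfate through the metallothionein promoter; potency is the fitted concentration of half-maximal effect; nearly all actives have a fitted effect of over 50% in size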
DT40 TDP1 CPT: qHTS for Inhibitors of human tyrosyl-DNA phosphodiesterase 1 (TDP1): qHTS in cells in presence of CPT; chicken DT40 Tdp1-/-;hTDP1 cells + 20 nM CPT, ATP luminescence, 48 h; Potency, µM (highest dose often 46.2 µM), inactives show top-dose activity change, negative = growth inhibition, usual class: inhibitors; actives 12% (n = 420,000); AID 686979, 2013; note: potency is the fitted concentration of half-maximal effect; nearly all actives have a fitted effect of over 55% in size
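Cell growth measured by CellTiter-Glo luminescence after a minimum 48 h, 37 C compound exposure with 20 nM CPT in Tdp1-knockout DT40 cells stably expressing hTDP1, seeded 400/well; qHTS titration format.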
RORg inh: qHTS for inhibitors of ROR gamma transcriptional activity | Drosophila S2 Gal4-RORgamma UAS-luciferase reporter, 20 h | Nuclear receptor ROR-gamma (Mus musculus), P51450 | Potency, µM (titrated, usually from 53.6 µM), without a hit: top-dose activity change, negative = inhibition, actives largely listed as inhibitors | actives 5.4% (n = 310,000); note: potency is the fitted concentration of half-maximal effect; nearly all actives have a fitted effect of over 60% in size
Target sequence (P51450 whole entry, looked up, the tested form may be a part): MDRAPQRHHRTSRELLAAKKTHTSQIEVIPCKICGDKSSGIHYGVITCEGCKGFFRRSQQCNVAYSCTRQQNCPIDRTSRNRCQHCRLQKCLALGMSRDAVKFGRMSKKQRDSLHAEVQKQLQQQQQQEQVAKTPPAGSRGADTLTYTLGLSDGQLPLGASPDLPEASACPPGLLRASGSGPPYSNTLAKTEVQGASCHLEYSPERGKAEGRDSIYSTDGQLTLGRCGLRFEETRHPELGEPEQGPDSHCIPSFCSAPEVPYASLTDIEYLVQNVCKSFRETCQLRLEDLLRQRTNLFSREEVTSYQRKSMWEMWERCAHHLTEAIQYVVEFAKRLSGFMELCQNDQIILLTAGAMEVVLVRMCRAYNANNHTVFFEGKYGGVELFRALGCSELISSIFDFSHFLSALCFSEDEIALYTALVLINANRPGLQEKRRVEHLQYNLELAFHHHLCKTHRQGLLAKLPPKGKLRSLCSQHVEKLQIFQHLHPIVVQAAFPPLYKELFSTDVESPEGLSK
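Luminescence from a UAS-regulated Photinus luciferase reporter in stably transfected Drosophila Schneider cells is measured; decreased signal marks ROR gamma inhibition. Fusion expression is induced by 700 uM copper sulfate for 20 hr.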
DT40 TDP1 no CPT: qHTS for Inhibitors of human tyrosyl-DNA phosphodiesterase 1 (TDP1): qHTS in cells in absence of CPT; DT40 Tdp1-/- hTDP1 cells, no CPT, ATP luminescence, 48 h; Potency, µM (doses to about 46.2 µM), for inactives: at the top dose activity change, negative = growth inhibition, usual class: inhibitors; actives 15% (n = 420,000); AID 686978, 2013; note: potency is the fitted concentration of half-maximal effect; nearly all actives have a fitted effect of over 55% in size
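DT40 Tdp1-/-;hTDP1 cells, no CPT (DMSO vehicle only), 400 cells/well; compounds pin-transferred; ≥48 hr, 37 °C; CellTiter-Glo 30 min RT dark, luminescence read.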
* marks the source's active call; other numbers are inactive results; [ ] = another dose, or the depositor's remark. Compounds with a hit are over-represented: about 21% of the library has one in this group of screens. Unless noted, calls come from the whole dose curve; as a rule, active = well fitted curve in the direction sought with a large enough effect; inconclusive = small, poorly fitted or top-dose-only effect, or another doubt; inactive = no such curve, though single readings can be large; an effect the other way counts as inactive or inconclusive. % is set by controls: 0 for no effect and ±100 for the full control effect.

NS(=O)(=O)c1ccc(CNC(=O)C(c2ccccc2)c2ccccc2)cc1 was read as IL1B secr inh 6, ELG1 repair inh -5%, Gal4-VP16 FLuc 2%, DT40 TDP1 CPT 2%, RORg inh 6% and DT40 TDP1 no CPT -21%.
For CN(C)c1ccc(/C=C/c2ccnc3ccccc23)cc1Cl the results were DT40 TDP1 CPT inconclusive and DT40 TDP1 no CPT 10µM*.
`O=C(O)c1cc(O)ccc1NC(=O)C(c1ccccc1)c1ccccc1` gave IL1B secr inh 15, ELG1 repair inh -11%, Gal4-VP16 FLuc -6%, DT40 TDP1 CPT 5%, RORg inh 3% and DT40 TDP1 no CPT 30%.
`COc1ccc(-c2c3c([nH]c(=S)c2C#N)CCC3)cc1` gave IL1B secr inh 23, ELG1 repair inh 4%, Gal4-VP16 FLuc inconclusive, DT40 TDP1 CPT -21%, RORg inh -100% and DT40 TDP1 no CPT inconclusive.
Screening C[C@H]1Cn2cnc(C(=O)Nc3cccc(Cl)c3)c2C(=O)N1 returned IL1B secr inh -9, DT40 TDP1 CPT inconclusive and DT40 TDP1 no CPT 12µM*.
Cc1ccc(C2Oc3ccccc3C3=C2C(c2cccs2)n2ncnc2N3)cc1 (stereo not given) was read as IL1B secr inh 22, ELG1 repair inh 0%, Gal4-VP16 FLuc inconclusive, DT40 TDP1 CPT inconclusive, RORg inh 11µM* and DT40 TDP1 no CPT inconclusive.
`Cc1ccc2c(c1)/C(=C/c1ccccc1C)C(=O)N2` gave IL1B secr inh -100*, ELG1 repair inh inconclusive, Gal4-VP16 FLuc -3%, DT40 TDP1 CPT -30%, RORg inh 37% and DT40 TDP1 no CPT inconclusive.
For CCOc1cc(/C=C\[N+](=O)[O-])ccc1OCC(=O)N1CCOCC1 the results were IL1B secr inh -107*, ELG1 repair inh -2%, Gal4-VP16 FLuc 5.6µM*, DT40 TDP1 CPT 2.6µM*, RORg inh 4.5µM* and DT40 TDP1 no CPT 2.3µM*.
CCOC(=O)c1c2ccc(OCC(=O)N/N=C/c3ccc(C)cc3)cc2n2ccccc12 was read as IL1B secr inh 4, ELG1 repair inh inconclusive, Gal4-VP16 FLuc -13%, DT40 TDP1 CPT inconclusive, RORg inh -8% and DT40 TDP1 no CPT 18µM*.
Screening COCC(=O)Nc1ccc2c(c1)[C@@H]1C[C@H](CC(=O)NCc3cccc(F)c3)O[C@@H](CO)[C@@H]1O2 returned IL1B secr inh 9, DT40 TDP1 CPT -23% and DT40 TDP1 no CPT -19%.
Screening O=C(NCCN1CCC(n2c(=O)[nH]c3ccccc32)CC1)c1ccc(Cl)cc1 returned IL1B secr inh -11, DT40 TDP1 CPT 3.7µM* and DT40 TDP1 no CPT 9.2µM*.
`O=C(Nc1nccs1)c1cc(-c2ccncc2)nc2ccccc12` gave IL1B secr inh 18, ELG1 repair inh -17%, Gal4-VP16 FLuc -14%, DT40 TDP1 CPT -25%, RORg inh -31% and DT40 TDP1 no CPT inconclusive.
Screening COC(=O)C[C@@H]1C=C[C@H](NC(=O)Nc2ccc(F)cc2)[C@@H](CO)O1 returned IL1B secr inh 17, DT40 TDP1 CPT -3% and DT40 TDP1 no CPT 7%.
`Cc1ccc2ccc3cc(C(=O)N4CCN(c5ccccc5)CC4)nc3c2[nH]1` gave DT40 TDP1 CPT inconclusive and DT40 TDP1 no CPT 18µM*.
Fc1ccccc1CN(CCN1CCOCC1)C(=S)Nc1ccccc1Cl was read as IL1B secr inh 9, ELG1 repair inh -10%, Gal4-VP16 FLuc inconclusive, DT40 TDP1 CPT 10%, RORg inh inconclusive and DT40 TDP1 no CPT -5%.
`CC(C)C[C@@H]1O[C@H](CCc2ccccc2)Cc2[nH]c(=S)[nH]c(=O)c21` gave IL1B secr inh 34, DT40 TDP1 CPT inconclusive and DT40 TDP1 no CPT inconclusive.
`Cc1ccccc1C(=O)N1CCc2cc(-c3nc(NC(=O)Cc4ccc5c(c4)OCO5)sc3C)ccc21` gave IL1B secr inh inconclusive, ELG1 repair inh inconclusive, Gal4-VP16 FLuc inconclusive, DT40 TDP1 CPT 7.3µM*, RORg inh -10% and DT40 TDP1 no CPT 6.5µM*.
COc1ccccc1C(CNC(=O)c1cc(C)nc2ccccc12)N(C)C (stereo not given) was read as IL1B secr inh 17, ELG1 repair inh 18%, Gal4-VP16 FLuc 5%, DT40 TDP1 CPT 5%, RORg inh 1% and DT40 TDP1 no CPT -3%.
`Cc1cccc(NS(=O)(=O)c2cccc(C(=O)N3CCCCCCC3)c2)c1` gave IL1B secr inh -60*, ELG1 repair inh inconclusive, DT40 TDP1 CPT 18µM* and DT40 TDP1 no CPT 5.2µM*.
`CN(C)c1ncc2nc(-c3ccccc3)c(=O)n(C3CC3)c2n1` gave Gal4-VP16 FLuc -11%, DT40 TDP1 CPT 5%, RORg inh -3% and DT40 TDP1 no CPT inconclusive.
Screening COc1ccc(NC(=O)C2CCN(S(=O)(=O)c3cn(C)cn3)CC2)cc1Cl returned DT40 TDP1 CPT -17% and DT40 TDP1 no CPT -15%.
Screening O=C(Cc1cccs1)Nc1ccc(-c2nc3ccccc3[nH]2)cc1 returned IL1B secr inh -53*, ELG1 repair inh inconclusive, Gal4-VP16 FLuc inconclusive, DT40 TDP1 CPT inconclusive, RORg inh -19% and DT40 TDP1 no CPT 21µM*.
For C[C@H](N)c1nnc(SCC(=O)c2ccc(Cl)cc2)o1 the results were IL1B secr inh 12, ELG1 repair inh 4%, Gal4-VP16 FLuc -8%, DT40 TDP1 CPT 4%, RORg inh -20% and DT40 TDP1 no CPT -1%.
S=c1[nH]nc(-c2ccccc2)n1/N=C/C=C/c1ccco1 was read as IL1B secr inh 10, ELG1 repair inh 9%, Gal4-VP16 FLuc 3.2µM*, DT40 TDP1 CPT inconclusive, RORg inh 2.8µM* and DT40 TDP1 no CPT inconclusive.
Screening CC(C)Cn1nnnc1S(=O)(=O)Cc1ccccc1 returned Gal4-VP16 FLuc 7% and RORg inh 14%.
`O=C(CCN1CCOCC1)Nc1c(-c2ccccc2)c2cc(Br)ccc2[nH]c1=O` gave IL1B secr inh -13, ELG1 repair inh -2%, Gal4-VP16 FLuc -8%, DT40 TDP1 CPT -15%, RORg inh 23% and DT40 TDP1 no CPT -18%.
COCCCNC(=O)C[C@H]1C[C@H](C(=O)N2CCOCC2)[C@@]2(C)c3[nH]c4ccc(Cl)cc4c3CCN2C1=O was read as IL1B secr inh -11, ELG1 repair inh -10%, DT40 TDP1 CPT inconclusive and DT40 TDP1 no CPT -11%.

Source: PubChem BioAssay (National Center for Advancing Translational Sciences (NCATS))
